Screens: PubChem BioAssay, Center for Chemical Genomics, University of Michigan
Many of the other results were omitted from the sample, so hits are more common in it than they were.
Dicer inh: inhibitors of Dicer pre-microRNA processing, primary screen, biochemical, cat-ELCCA, chemiluminescence; Endoribonuclease Dicer (Homo sapiens), Q9UPY3; cat-ELCCA pre-miR-21 Dicer processing; stronger effect = higher value; z-score at 25 µM; hit rate 6% among 47,000; in the data active means z-score above about 3, passing the limit was not always enough;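 further: higher signal means more uncleaved substrate so more Dicer inhibition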
Target sequence (Q9UPY3 whole entry, looked up): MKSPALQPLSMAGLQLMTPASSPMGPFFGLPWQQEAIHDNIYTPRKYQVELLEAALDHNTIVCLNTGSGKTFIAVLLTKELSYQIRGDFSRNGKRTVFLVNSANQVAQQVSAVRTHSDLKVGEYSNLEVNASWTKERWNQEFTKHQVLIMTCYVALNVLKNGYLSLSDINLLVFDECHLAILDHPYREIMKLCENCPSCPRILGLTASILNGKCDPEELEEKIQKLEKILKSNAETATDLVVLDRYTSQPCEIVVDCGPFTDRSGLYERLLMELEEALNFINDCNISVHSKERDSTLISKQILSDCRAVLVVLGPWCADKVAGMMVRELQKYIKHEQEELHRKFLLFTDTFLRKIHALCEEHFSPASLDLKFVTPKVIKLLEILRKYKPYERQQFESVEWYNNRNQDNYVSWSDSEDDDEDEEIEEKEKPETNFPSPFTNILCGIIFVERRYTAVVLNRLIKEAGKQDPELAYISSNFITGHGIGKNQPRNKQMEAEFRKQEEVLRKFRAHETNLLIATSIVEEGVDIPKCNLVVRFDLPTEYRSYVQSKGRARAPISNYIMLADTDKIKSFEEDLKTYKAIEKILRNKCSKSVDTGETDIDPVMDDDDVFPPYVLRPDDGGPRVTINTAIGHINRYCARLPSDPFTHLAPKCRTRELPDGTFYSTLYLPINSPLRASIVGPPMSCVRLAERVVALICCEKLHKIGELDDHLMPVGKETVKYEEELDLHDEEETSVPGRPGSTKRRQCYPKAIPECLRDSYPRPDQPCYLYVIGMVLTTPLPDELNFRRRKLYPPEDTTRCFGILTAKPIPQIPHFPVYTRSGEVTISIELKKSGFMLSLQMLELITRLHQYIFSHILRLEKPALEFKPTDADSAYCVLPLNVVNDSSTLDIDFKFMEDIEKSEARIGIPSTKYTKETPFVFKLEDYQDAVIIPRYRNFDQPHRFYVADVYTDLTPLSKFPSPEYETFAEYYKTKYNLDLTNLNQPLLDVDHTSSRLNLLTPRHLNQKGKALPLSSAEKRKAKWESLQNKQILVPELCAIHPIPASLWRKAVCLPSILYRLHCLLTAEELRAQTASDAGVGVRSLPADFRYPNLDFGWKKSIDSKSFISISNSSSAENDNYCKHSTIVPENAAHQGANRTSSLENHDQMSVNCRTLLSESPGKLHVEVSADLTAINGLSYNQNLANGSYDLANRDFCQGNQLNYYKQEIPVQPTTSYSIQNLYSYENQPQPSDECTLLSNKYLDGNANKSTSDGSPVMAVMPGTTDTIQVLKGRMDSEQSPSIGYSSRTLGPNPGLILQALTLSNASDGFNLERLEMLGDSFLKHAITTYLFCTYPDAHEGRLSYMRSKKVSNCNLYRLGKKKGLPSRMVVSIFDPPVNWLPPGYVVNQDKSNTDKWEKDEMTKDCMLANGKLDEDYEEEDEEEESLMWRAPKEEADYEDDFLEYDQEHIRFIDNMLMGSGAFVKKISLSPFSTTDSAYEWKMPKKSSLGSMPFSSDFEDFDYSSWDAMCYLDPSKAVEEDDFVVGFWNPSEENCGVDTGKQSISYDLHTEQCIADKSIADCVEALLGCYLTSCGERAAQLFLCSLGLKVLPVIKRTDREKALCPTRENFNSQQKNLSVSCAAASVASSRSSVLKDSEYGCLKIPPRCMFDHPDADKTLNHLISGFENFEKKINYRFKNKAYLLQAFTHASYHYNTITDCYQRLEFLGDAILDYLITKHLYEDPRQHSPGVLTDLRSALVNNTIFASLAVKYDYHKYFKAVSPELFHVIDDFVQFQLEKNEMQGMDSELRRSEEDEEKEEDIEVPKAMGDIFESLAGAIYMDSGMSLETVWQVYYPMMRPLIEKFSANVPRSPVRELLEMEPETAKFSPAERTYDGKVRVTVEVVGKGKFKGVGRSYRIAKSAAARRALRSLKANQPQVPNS
Of the large screens only hits and unclear results are named; the others gave an inactive call.

O=C(CSc1nnc2scc(-c3ccccc3)n12)Nc1nsc(-c2ccccc2)n1	none
CC(C)c1cc(=O)c2c(=O)n(-c3ccccc3)[nH]c2[nH]1	none
Cc1ccc(NC(=O)Nc2ccc(C(F)(F)F)cc2)cc1NS(C)(=O)=O	Dicer inh 6.3
COc1ccc(Oc2coc3cc(OC(=O)c4ccc(Br)cc4)ccc3c2=O)cc1	Dicer inh 5.41
Cn1c(=O)c2c(nc(N/N=C/c3cccc(O)c3)n2Cc2ccccc2Br)n(C)c1=O	Dicer inh 3.38
COc1ccc(C2CC(=O)C3=C(C2)Nc2ccccc2N(C(=O)C2CC2)C3c2cccnc2)cc1OC (stereo not drawn)	none
O=C(Nc1ccccc1)c1cncc(C#Cc2ccccc2)c1	none
Cc1cc(NS(=O)(=O)c2ccc(NC(=O)CSCC(=O)O)cc2)no1	none
C=CCNc1nc2c(c(=O)[nH]c(=O)n2C)n1CC	Dicer inh 3.19
C/C(Nc1ccccc1F)=C1/CCOC1=O	none
N#C/C(=C\N(CCS(=O)(=O)c1ccc(Cl)cc1)Cc1cccs1)S(=O)(=O)c1cccs1	none
CCOC(=O)c1cnc2cc(C)[nH]n2c1=O	none
Cc1onc(-c2c(Cl)cccc2Cl)c1C(=O)Nc1ccccc1[N+](=O)[O-]	none
CN1CCN(C(=O)Oc2ccccc2)CC1	Dicer inh 3.8
Brc1ccc2c(c1)C1CC(c3ccco3)=NN1C(c1ccccc1)O2 (stereo not drawn)	Dicer inh 5.7
O=C(Nc1ccccc1)c1ccc2ccccc2c1O	none
COC(=O)C1=C(C)Nc2c(c(=O)n(C)c(=O)n2C)C1c1ccc(Br)cc1 (stereo not drawn)	Dicer inh 3.4
CSC(N)=Nc1csc(C(F)(F)F)c1-c1ccccc1	none
CSc1nnc2c(n1)OC(C)=Nc1ccc(Br)cc1-2	none
CCOC(=O)C(=NNc1cccc([N+](=O)[O-])c1)C(=O)OCC	none
CCOC(=O)C1=C(C)N(c2ccc(C)c(C)c2)C(=O)C1	none
COC(=O)C1=C(C)NC2=C(C(=O)CC(c3ccc(OC)c(OC)c3)C2)C1c1ccc(F)cc1 (stereo not drawn)	Dicer inh 4.48
CCOC(=O)N1CCCN=C1NNc1cc(F)ccc1C	none
CC1(C)CC(=O)C2=C(C1)NC1=C(C(=O)c3ccccc31)C2c1ccc([N+](=O)[O-])o1 (stereo not drawn)	Dicer inh 5.5
COc1ccc(OC/C(N)=N/OC(=O)CO/N=C(\C)c2ccc(Cl)cc2)cc1	none
C#CCSc1ncc(-c2ccc(Cl)cc2)[nH]1	none
O=[N+]([O-])c1ccc2c(c1)CCN2C(=S)NC1CC2CC1C1C=CCC21 (stereo not drawn)	none
Cc1nc(C)c(S(=O)(=O)NCc2nn(-c3ccccc3)nc2C)s1	none
Cc1nc2n(CCN3CCOCC3)c3ccccc3n2n1	none
COC(=O)c1sccc1Oc1ccc(C(F)(F)F)cc1NC(=O)NS(=O)(=O)c1ccc(C)cc1	none
CC1=C(C)C/S(=N\S(=O)(=O)c2ccccc2)N(S(=O)(=O)c2ccccc2)C1 (stereo not drawn)	none
Cc1nc(N2CCN(Cc3ccc4c(c3)OCO4)CC2)[nH]c(=O)c1C	Dicer inh 3.2
CSc1ccc(C2Nc3ccccc3-c3cc(C)nn32)cc1 (stereo not drawn)	Dicer inh 4.8
Cc1cc(C)c2c(c1)-c1cc(C)nn1C(c1ccc(N3CCOCC3)cc1)N2 (stereo not drawn)	none
Cc1cc2c(cc1C)NC(c1cc(F)ccc1F)C1=C(CC(C)(C)CC1=O)N2 (stereo not drawn)	none
Nc1c(C(=O)Nc2ccccc2)oc2ccccc12	Dicer inh 5.4
O=C(O)CSCC(=O)Nc1ccc(C(F)(F)F)cn1	none
Fc1ccc(Cc2cn3cc(-c4ccccc4)nc3s2)cc1	none
CSC1=NNC(c2nn(C)cc2Cl)S1 (stereo not drawn)	none
O=C(O)CCC(NC(=O)OCc1ccccc1)C(=O)O (stereo not drawn)	none
CS/C(NCc1ccco1)=C(/C#N)S(=O)(=O)c1ccc(Cl)cc1	none
C=CCn1c(=S)sc2c(Sc3nc4ccccc4[nH]3)ncnc21	none
N#CCC(=O)NNC(=S)Nc1cc(C(F)(F)F)cc(C(F)(F)F)c1	none
Cc1cccc(N=C(NO)c2ccccc2)c1	none
CSc1ccc(C2C3=C(CC(C)(C)CC3=O)Nc3cc4c(cc32)OCO4)cc1 (stereo not drawn)	Dicer inh 5.1
Cc1ccc(O)c(-c2cc(C(F)(F)F)[nH]n2)c1	Dicer inh 4.1
CSC(=Nc1cc(C(F)(F)F)cc(C(F)(F)F)c1)N1CCOCC1	none
COc1ccc(C2Nc3ccc(C)cc3-c3cc(C)nn32)cc1OC (stereo not drawn)	none
c1ccc(-c2nc3ccccc3s2)cc1	none
O=C(Oc1cc(=O)n2c3c(cccc13)CCC2)c1ccccc1	none
c1ccc(-c2cc3ccccc3[nH]2)cc1	none
OCC(CO)(CO)NC(=S)Nc1ccc(F)c(Cl)c1	none
CN=C(Nc1cc(C)c(C)cc1C)SC	none
Cc1nc2c(cnn2-c2ccccc2)c(=O)n1NC(=O)Nc1ccc(Cl)c(Cl)c1	Dicer inh 4.7
CCn1c(NCCCO)nc2c1c(=O)[nH]c(=O)n2C	none
CCOc1ccc2[nH]c(C)c(CN3CCCC3)c(=O)c2c1	none
O=C(N=S1CCN(S(=O)(=O)c2ccc(Cl)cc2)CC1)Nc1ccc(Cl)cc1	none
CC(C)C(=O)Nc1cscc1S(=O)(=O)c1ccc(Cl)cc1	none
c1cnc(N2CCN(Cc3ccc4c(c3)OCO4)CC2)nc1	none
O=C(O)CSCC(=O)Nc1cccnc1	Dicer inh 5.6
Cc1ccc(NC(=S)Nc2ccccc2Cl)cc1NS(C)(=O)=O	none
O=c1cc(-c2ccccc2)nc(SCc2ccccc2Cl)[nH]1	none
CC(=O)C1C(=O)c2c(Cl)c(Cl)c(Cl)c(Cl)c2C1=O	Dicer inh 5.12
N#CCC(=O)NNC(=S)Nc1ccc(F)cc1	Dicer inh 3.3
Cc1ccc(C(=O)Nc2cnc3ccc(C)cn3c2=O)cc1	none
O=C(O)CN1C(c2ccccc2O)Nc2ccc(Br)cc2C1c1ccccc1 (stereo not drawn)	Dicer inh 3.15
CCOC(=O)C(O)(NC(=O)c1ccccc1C)C(F)(F)F (stereo not drawn)	none
COCC(=O)Nc1sccc1C(=O)OC	none
COc1ccc(S(=O)(=O)N2CCN(Cc3cc(OC)ccc3OC)CC2)cc1	none
Cc1cc(Br)ccc1NC(=O)C1Sc2nnc(C)n2NC1c1ccccc1 (stereo not drawn)	none
CC(C)c1nnc(NC(=O)Nc2ccccc2)s1	none
Cc1ccc(Cl)c2c1NC(=O)C2(O)c1c[nH]c2ccccc12 (stereo not drawn)	none
Fc1ccc(N=CNc2ccc(F)cc2F)c(F)c1	none
Cc1ccc(S(=O)(=O)NNC(=O)c2c(-n3c(C)ccc3C)sc3c2CCCC3)cc1	none
O=c1sc(-c2ccccc2)ncc1-c1ccccc1	none
CC(C)(C)c1ccc(-c2nc(NCCCN3CCOCC3)c3ccccc3n2)cc1	none
COc1ccc(-c2csnn2)cc1S(=O)(=O)Nc1ccccc1	none
COc1ccc(NC(=O)Nc2ccc(OC(F)(F)F)cc2)c(OC)n1	none
O=C(Cn1cccc(C(F)(F)F)c1=O)Nc1cccc(Cl)c1	none
